Source: PubChem BioAssay (National Center for Advancing Translational Sciences (NCATS))
Tb PYK inh = blocks Trypanosoma brucei pyruvate kinase; TbPYK enzyme, Kinase-Glo Plus ATP luminescence, 45 min; Q57TT1; hit rate 0.12% among 410,000; Potency, µM (highest dose often 76.8 µM), inactives show top-dose activity, negative = inhibition, usual class: inhibitors; also: potency is read from the fitted curve at half-maximal effect; % is scaled to controls: 0 for no effect and ±100 for the full control effect; nearly all actives have a fitted effect of over 50% in size
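Screened from lowest to highest concentration, compounds were pinned into TbPYK/substrate mixtures, and ADP (130 uM final) was added. Plates sat at room temperature for 45 min prior to Kinase-Glo Plus detection by luminescence.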
Shiga inhibitor = Shiga toxin inhibition; Vero cells, Shiga toxin protein synthesis inhibition reporter; inhibition, % at 38.7 µM; hit rate 9.2% among 290,000; AID 2315; in the data active = inhibition mostly above about 28%, no sharp cut-off; inactive = mostly below about 43%; also: 0% is about no effect
Sm TGR block = inhibitors of Schistosoma mansoni thioredoxin glutathione reductase | Q962Y6 | purified TGR, DTNB reduction, TNB absorbance 405 nm | Potency, µM (doses to about 114 µM), without a hit: at the top dose activity change, negative = inhibition, usual class: inhibitors | hit rate 3% among 360,000; also: potency is read from the fitted curve at half-maximal effect; % is scaled to controls: 0 for no effect and ±100 for the full control effect; nearly all actives have a fitted effect of over 60% in size
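First, TGR (20 nM dispensed) and NADPH were mixed with compound. Second, a 15 min room-temperature incubation followed. Third, further NADPH and then DTNB were added to start the reaction. Finally, TNB absorbance was monitored kinetically.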
LmPK inh = inhibitors of Leishmania mexicana pyruvate kinase | Q27686 | purified LmPK, Kinase-Glo ATP luminescence, 1 h | Potency, µM (highest dose often 57.5 µM), without a hit: top-dose activity change, negative = inhibition, actives largely listed as inhibitors | hit rate 0.37% among 290,000; also: potency is read from the fitted curve at half-maximal effect; % is scaled to controls: 0 for no effect and ±100 for the full control effect
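Pyruvate kinase activity monitored as ATP production (luciferase luminescence). Conditions: 0.1 nM enzyme, 0.5 mM PEP, 0.1 mM ADP, 1 h, RT; normalized against uninhibited and no-enzyme wells.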
FBPA Giardia inh = Giardia lamblia aldolase inhibition. Potency, µM (doses to about 59.6 µM), without a hit: at the top dose activity, negative = inhibition, actives largely listed as inhibitors. hit rate 0.71% among 290,000. purified Giardia FBPA; also: potency is read from the fitted curve at half-maximal effect; % is scaled to controls: 0 for no effect and ±100 for the full control effect; nearly all actives have a fitted effect of over 55% in size
Target sequence (A8B2U2 whole entry, looked up): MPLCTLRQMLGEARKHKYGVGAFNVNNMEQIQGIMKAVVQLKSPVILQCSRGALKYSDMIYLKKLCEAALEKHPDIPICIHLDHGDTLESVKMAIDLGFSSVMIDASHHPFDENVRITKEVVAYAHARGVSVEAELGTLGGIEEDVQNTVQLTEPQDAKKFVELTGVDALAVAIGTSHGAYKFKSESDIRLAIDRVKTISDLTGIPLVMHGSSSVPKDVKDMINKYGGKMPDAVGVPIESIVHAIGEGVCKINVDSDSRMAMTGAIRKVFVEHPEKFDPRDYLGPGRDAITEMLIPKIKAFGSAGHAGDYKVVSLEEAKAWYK
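Giardia FBPA (40 nM reagent) was preincubated 10 min at RT with compound (up to 57.5 uM final), then substrate plus GAPDH/TPI/NAD/arsenate coupling system with diaphorase/resazurin was added; resorufin fluorescence (525/598 nm) was read after 20 min.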
CHX counter = counter-screen for Shiga toxin inhibitors: cycloheximide protein synthesis inhibition. cell reporter, cycloheximide protein synthesis inhibition counterscreen. max response, %. hit rate 12% among 300,000. AID 2314; in the data active = max response mostly above about 13%, no sharp cut-off; inactive = mostly below about 14%; also: read at 38.3 µM for the half of the compounds with a filed dose; 0% is about no effect
* = called active by the depositor; [ ] = remark or other dose. This is one part of a sample in which hits are shown more often than they occur. Unless noted, calls follow the shape of the dose curve; as a rule, active = well fitted curve in the direction sought with a large enough effect; inconclusive = small, poorly fitted or top-dose-only effect, or another doubt; inactive = no such curve, though single readings can be large; an effect the other way counts as inactive or inconclusive.

Screening CC12CN3CC(c4ccccc4)(CN(C1)C3c1ccc(Cl)cc1)C2=O (configuration not stated) returned Tb PYK inh 0% and Sm TGR block 9%.
`COc1ccc(CNc2ccc(N3CCN(C(C)=O)CC3)cc2)cc1OC` gave Tb PYK inh -8%.
Cc1nc2ccccc2n1CCc1nc2c3ccccc3nc(SCc3ccccc3F)n2n1 was read as Tb PYK inh 3% and Sm TGR block -1%.
For O=C(NC(=S)Nc1ccc(S(=O)(=O)NC2CCCCC2)cc1)c1cccs1 the results were Tb PYK inh -3%, Shiga inhibitor 0, Sm TGR block 50µM*, LmPK inh 9%, FBPA Giardia inh -4% and CHX counter 11.
`COc1ccc(C(=O)[C@H]2[C@H]3C(=O)N(c4ccccc4)C(=O)[C@H]3C3C=CC=NN32)cc1` (some centres not stated) gave Tb PYK inh -13%, Shiga inhibitor 14, Sm TGR block inconclusive, LmPK inh -2%, FBPA Giardia inh inconclusive and CHX counter 10.
Cc1ccc(C(=O)c2sc3nc4c(cc3c2N)CCC4)cc1 was read as Tb PYK inh -10%, Shiga inhibitor active, Sm TGR block -3%, LmPK inh 0%, FBPA Giardia inh 0% and CHX counter 47*.
COc1ccc(C2CC(=O)N(C)c3ccccc3S2)cc1OC (configuration not stated) was read as Tb PYK inh -5%, Shiga inhibitor 149*, Sm TGR block 7%, LmPK inh 1%[11.5 µM], FBPA Giardia inh 18% and CHX counter 57*.
COc1ccc2c(Cl)c(C(=O)NCC3CCCO3)sc2c1Cl (configuration not stated) was read as Shiga inhibitor 23, Sm TGR block -4%, LmPK inh 1%, FBPA Giardia inh -7% and CHX counter 20*.
For O=C(Oc1c(Br)cc(Br)c2cccnc12)N1CCCCC1 the results were Tb PYK inh 4%, Shiga inhibitor 24, Sm TGR block -7%, LmPK inh -6%, FBPA Giardia inh 2% and CHX counter 32*.
CCOC(=O)C1CCN(C(=O)c2cc3c(ccc4ccccc43)o2)CC1 was read as Tb PYK inh -2%, Shiga inhibitor 121*, Sm TGR block -4%, LmPK inh 0% and CHX counter 59*.
`Cc1cccc(NC(=O)c2cnc3scc(C)n3c2=O)c1` gave Tb PYK inh 0%, Shiga inhibitor 26*, Sm TGR block 7%, LmPK inh 1%, FBPA Giardia inh 10% and CHX counter 19*.
CC1(C)Cc2c(c(N3CCCC3)[nH]c(=S)c2C#N)CO1 was read as Shiga inhibitor -2, Sm TGR block -25%, LmPK inh -13%, FBPA Giardia inh -4% and CHX counter -2.
`CCOC(=O)/C(C(C)=O)=C1\OC(=O)c2ccccc21` gave Tb PYK inh -4%, Shiga inhibitor -12, Sm TGR block 20µM*, LmPK inh -1%, FBPA Giardia inh 11% and CHX counter -4.
For COc1ccc(Nc2nc(N)nc(CN3CCOCC3)n2)cc1 the results were Tb PYK inh -8%, Shiga inhibitor 15, Sm TGR block 0%, LmPK inh 8%, FBPA Giardia inh -19% and CHX counter 5.
For Cc1cc(C)c(NC(=O)CSc2nc(=O)n(Cc3cccnc3)c3c2CCC3)c(C)c1 the results were Tb PYK inh 0% and Sm TGR block 1%.
Screening COc1cc(/C=N/N=C2/NC(=O)C(Cc3ccccc3)S2)ccc1O (configuration not stated) returned Tb PYK inh 13%, Shiga inhibitor 99*, Sm TGR block -2%, LmPK inh -3%, FBPA Giardia inh 1% and CHX counter 33*.
For Cc1occc1C(=O)Nc1ccc2c(c1)CCC2 the results were Tb PYK inh -21%, Shiga inhibitor 103*, Sm TGR block -25%, LmPK inh 13µM*, FBPA Giardia inh -11% and CHX counter 48*.
For CCCCOc1ccccc1C1CC(=O)Nc2ccc3ccccc3c21 (configuration not stated) the results were Tb PYK inh 0% and Sm TGR block 7%.
CNC(=O)c1ccsc1NC(=O)c1coc2ccccc2c1=O was read as Tb PYK inh -13%, Shiga inhibitor -5, Sm TGR block 2%, LmPK inh -5%, FBPA Giardia inh -7% and CHX counter 2.
For CC(C)(Oc1ccc(C2CCCc3ccccc32)cc1)C(=O)O (configuration not stated) the results were Tb PYK inh 2%.
`N#Cc1c2c(c(=S)n(-c3ccccc3)c1N)CCCC2` gave Tb PYK inh 1%, Shiga inhibitor -6, Sm TGR block 40µM*, LmPK inh 0%, FBPA Giardia inh inconclusive and CHX counter -8.
COC(=O)c1c(NC(=O)C(C)C)sc2c1CCN(Cc1ccccc1)C2 was read as Tb PYK inh -3%, Shiga inhibitor 6, Sm TGR block -22%, LmPK inh -2%, FBPA Giardia inh inconclusive and CHX counter -2.
`COc1ccccc1N(CC(=O)NCc1ccccc1)C(=O)CCC(=O)Nc1nccs1` gave Tb PYK inh 5%, Shiga inhibitor -10, Sm TGR block 3%, LmPK inh -1%, FBPA Giardia inh 2% and CHX counter -8.
CCOc1ccccc1N(CC(=O)Nc1cccnc1)S(=O)(=O)c1ccc(C)cc1 was read as Tb PYK inh 4%, Shiga inhibitor 160*, Sm TGR block 9%, LmPK inh -4%, FBPA Giardia inh 0% and CHX counter 50*.
`CC(C)(C)c1ccc(-c2nc(C=O)c3ccccn23)cc1` gave Tb PYK inh 0%, Shiga inhibitor 56, Sm TGR block -19%, LmPK inh 0%, FBPA Giardia inh -10% and CHX counter 39*.
`CSc1ccccc1C(=O)Nc1ncc(C)s1` gave Tb PYK inh 4%, Shiga inhibitor 17, Sm TGR block -3%, LmPK inh 2%, FBPA Giardia inh 0% and CHX counter 5.
Screening Cc1ccc(N2CCN(c3ccc(C)cc3)C(CC(=O)O)C2=O)cc1 (configuration not stated) returned Tb PYK inh -4%, Shiga inhibitor 4, Sm TGR block -11%, LmPK inh 3%, FBPA Giardia inh -1% and CHX counter 9.2*.
`CSc1nc(N)nc(SCC(=O)Nc2ccc(Cl)cc2)c1C#N` gave Tb PYK inh -3%, Shiga inhibitor 43*, Sm TGR block -4%, LmPK inh 6%, FBPA Giardia inh -9% and CHX counter 20*.
Screening O=c1c2ccccc2ncn1-c1ccc([N+](=O)[O-])cc1Cl returned Tb PYK inh 2%, Shiga inhibitor -3, Sm TGR block 0%, LmPK inh -2%, FBPA Giardia inh 0% and CHX counter -2.
